# CASP6 VEID inh = caspase-6 (human) enzyme inhibition; inhibition, % at 12.5 µM; hit rate 0.53% among 350,000; P55212; AID 686996; purified caspase-6, Z-VEID-R110 cleavage fluorescence;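 active = mean inhibition across replicates at least about 35%, with every replicate also reaching that limit, limit read from the data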;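 note: 0% = median of neutral control wells and 100% = no fluorescence left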
# Target sequence (P55212 24-179 limits assumed): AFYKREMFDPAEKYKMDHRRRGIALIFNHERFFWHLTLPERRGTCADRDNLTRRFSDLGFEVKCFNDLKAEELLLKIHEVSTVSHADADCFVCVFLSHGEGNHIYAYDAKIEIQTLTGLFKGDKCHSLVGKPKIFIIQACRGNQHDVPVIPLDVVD
# Target sequence (P55212 194-293 limits assumed): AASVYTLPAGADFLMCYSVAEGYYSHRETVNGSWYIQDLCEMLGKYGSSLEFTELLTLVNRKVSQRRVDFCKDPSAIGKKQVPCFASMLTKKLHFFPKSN
# NSD2 inh = NSD2 (human) methyltransferase inhibition | O96028 | NSD2 peptide methylation, AlphaScreen, 120 min | inhibition, % at 12.5 µM | hit rate 0.54% among 310,000; in the data active = inhibition above about 50%
# SIRT5 inh = blocks human SIRT5 desuccinylation of peptide; Q9NXA8; Purified SirT5, succinyl-peptide AMC, trypsin-coupled fluorescence; inhibition, % at 15 µM; hit rate 1.1% among 330,000; AID 652115; in the data active = inhibition above about 15%
# SUMO HTRF inh = SUMOylation inhibition | HTRF SUMOylation assay, SAE1/SAE2 + UBC9, in vitro | inhibition, % at 35 µM | hit rate 0.36% among 290,000 | P63279; in the data active = inhibition above about 50%, passing the limit was not always enough
# Target sequence (P63279 whole entry, looked up): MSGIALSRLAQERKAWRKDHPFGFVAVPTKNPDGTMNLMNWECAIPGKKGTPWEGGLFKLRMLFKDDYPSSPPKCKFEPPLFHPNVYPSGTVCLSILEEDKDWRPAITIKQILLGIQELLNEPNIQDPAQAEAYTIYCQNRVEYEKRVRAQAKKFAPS
# * marks the source's active call; other numbers are inactive results; x = no result shown; ! = repeats disagree. Only some compounds are listed: those with a hit (about 1.6% of all), similar ones and a draw of the others.
SMILES,CASP6 VEID inh,NSD2 inh,SIRT5 inh,SUMO HTRF inh
COc1ccc(Sc2nnc(-c3ccccc3)cc2C#N)cc1,x,-1.7,x,3.0
Cc1ccc(C(=O)N/N=C/c2cn(Cc3ccccc3)c3ccccc23)cn1,-2.2,24.1,1.5,9.6
CC(C)CC#Cc1ccc2c(c1)O[C@H](CN(C)C(=O)CC1CC1)[C@@H](C)CN([C@H](C)CO)S2(=O)=O,-3.5,x,9.5,x
O=[N+]([O-])c1ccccc1/C=N\Nc1nccs1,2.1,0.5,-1.6,5.9
O=C(CN1C(=O)NC2(CCCc3ccccc32)C1=O)NC1CCCCC1 (configuration not stated),0.0,0.8,15.8*,x
COCC(=O)Nc1ccc2c(c1)C(=O)N(C)C[C@@H](OC)[C@@H](C)CN(CC1CC1)[C@H](C)CO2,-15.1,x,3.2,x
CC(=O)N(C)C[C@@H]1Oc2ncc(C#Cc3cccc(F)c3)cc2C(=O)N([C@@H](C)CO)C[C@H]1C,-0.3,x,4.4,x
CCCC#Cc1cnc2c(c1)C(=O)N([C@H](C)CO)C[C@@H](C)[C@@H](CN(C)S(=O)(=O)c1cccc(OC)c1)O2,-0.1,x,1.6,x
NC(=O)c1cc(N)ccc1N1CCCCC1,11.0,-0.7,-2.4,-3.9
CN(C)C(=O)C[C@@H]1CC[C@@H]2[C@H](COc3ccc(NC(=O)c4ccc(F)c(F)c4)cc3C(=O)N2C)O1,0.3,x,16.4*,x
COc1ccccc1NC(=O)C(=N\O)/C(C)=N/O,39.2*,10.7,4.2,6.2
C[C@@H]1CN([C@@H](C)CO)C(=O)c2cccc(NS(=O)(=O)c3ccccc3)c2O[C@@H]1CN(C)Cc1ccncc1,-0.2,x,-2.5,x
Cc1noc(C)c1S(=O)(=O)Nc1ccc2c(c1)C(=O)N([C@@H](C)CO)C[C@@H](C)[C@H](CN(C)Cc1ccc(C(=O)O)cc1)OCCCC[C@@H](C)O2,0.1,x,-0.5,x
Cc1ccc(NC(=O)c2noc3c2CCC3)cc1C,53.7*,9.7,1.8,26.5
O=C(NCC1CC1)c1cc2c(c(-c3cccc(-c4ccccc4F)c3)n1)[C@@H](CCO)N(C(=O)CC1CC1)C2,0.5,x,15.3*,x
CC1=CC(c2ccccc2)=NS(=O)(=O)N1,-0.2,x,-0.1,x
O=C(NC1Cc2ccccc2C1)[C@H]1[C@H](CO)[C@H]2Cn3c(ccc(C4=CCCCC4)c3=O)[C@@H]1N2CC1CC1,2.5,x,-10.1,x
CCN(CC)c1ccc(/C=C2\C(=O)N(c3nnc(C)c(=O)[nH]3)N=C2C)cc1,36.1*,4.8,3.2,-28.3
Cc1ccc(S(=O)(=O)N(C)C[C@H]2OCCCC[C@@H](C)Oc3ccc(NS(=O)(=O)c4ccc(Cl)cc4)cc3C(=O)N([C@H](C)CO)C[C@H]2C)cc1,2.0,x,28.5*,x
C[C@@H]1CN([C@H](C)CO)C(=O)c2cccc(NC(=O)c3ccc(-c4nccs4)cc3)c2O[C@H]1CN(C)Cc1ccc(C(=O)O)cc1,-5.1,x,1.6,x
CN(Cc1ccccc1)C(=O)COC(=O)c1cncc(Br)c1,-2.1,-5.2,16.8*,1.3
COC(=O)c1cc(O)cc(OC)c1C(=O)c1c(O)cc(C)cc1O,21.1,x,x,0.9
COc1ccccc1CNS(=O)(=O)c1cccc2nsnc12,-0.3,0.1,5.7,1.4
COc1ccc(S(=O)(=O)N[C@@H]2CC[C@H](CCn3cc(-c4cccc(F)c4)nn3)O[C@@H]2CO)cc1,-0.5,x,-4.0,x
CCC1=NN(C(=O)c2ccccc2O)C(O)(c2ccccc2)C1 (configuration not stated),71.9*,7.7,-0.2,14.6
SMILES,CASP6 VEID inh,NSD2 inh,SIRT5 inh,SUMO HTRF inh
C=CCOc1ccc(C(c2c(C(=O)O)[nH]c3ccccc23)c2c(C(=O)O)[nH]c3ccccc23)cc1,47.7*,31.8,2.2,3.9
N#C/C(=C/c1cc(Cl)c(O)c(Cl)c1)C(=O)N1CCCCC1,1.0,2.7,3.6,12.4
CCCCC[C@H](C)N1C[C@@H](COCc2ccccc2)Oc2cc(N3CCC[C@H]3CO)ccc2S1(=O)=O,0.6,x,20.7*,x
C[C@H](CO)N1C[C@H](C)[C@H](CN(C)Cc2ccc(Cl)c(Cl)c2)Oc2ccc(NS(=O)(=O)c3cn(C)cn3)cc2C1=O,1.1,x,-0.1,x
O=C1CNC[C@@H]2[C@H](c3ccc(C4=CCCC4)cc3)[C@H](CO)N12,1.5,x,5.6,x
COc1ccc(S(=O)(=O)N(C)C[C@@H]2Oc3cc(C#CC4CCCCC4)ccc3S(=O)(=O)N([C@H](C)CO)C[C@H]2C)cc1,1.8,x,-0.1,x
Cc1ccc(S(=O)(=O)N(C)C[C@@H]2Oc3ccc(NC(=O)Cc4ccccc4)cc3C(=O)N([C@@H](C)CO)C[C@H]2C)cc1,1.0,x,-2.2,x
C[C@@H]1CN([C@H](C)CO)C(=O)c2c(c3ccccc3n2C)-c2ccccc2CO[C@@H]1CN(C)S(=O)(=O)c1ccc(C(F)(F)F)cc1,-1.6,x,32.5*,x
COCC(=O)NC[C@H]1N[C@H](CO)[C@H]1c1ccc(C2=CCCCC2)cc1,-7.0,x,36.8*,x
COc1ccc2c3c([nH]c2c1)[C@H](CO)N(Cc1cccc(Cl)c1)CC31CCN(C)CC1,1.2,x,5.4,x
O=C(Nc1ccc2c(c1)OCO2)N1C[C@@H]2N[C@H](C1)C2c1ccc(C=Cc2ccccc2)cc1 (some centres not stated),2.2,x,17.0*!,x
O=C(C[C@@H]1CC[C@@H](NC(=O)c2ccccc2)[C@H](CO)O1)NCCc1ccncc1,1.4,x,-0.6,x
COC(=O)Cc1cc(=O)n(-c2nc3ccccc3[nH]2)[nH]1,44.1*,19.5,4.2,8.0
C[C@@H]1CN([C@H](C)CO)S(=O)(=O)c2ccc(-c3ccc(C(=O)N(C)C)cc3)cc2O[C@H]1CN(C)Cc1ccccc1C(=O)O,1.5,x,4.2,x
COc1ccc(-n2c(C)c(C(C)=O)c(C(C)=O)c2C)cc1,38.7*,2.0,2.8,5.3
CC1=C(C(=O)N2CCOCC2)CC(CC(=O)NCC2CCCCC2)C(=O)N1CCC1=CCCCC1 (configuration not stated),2.1,x,22.6*,x
COc1ccc(/C=C2\SC(=O)N(CC(=O)NNC(=O)c3ccccc3O)C2=O)cc1,-0.5,3.2,-0.3,56.3*
CC1CCCC(C)N1/N=C/c1ccc(O)c(O)c1 (configuration not stated),24.8,60.0*,7.4,1.3
Cc1ccc(S(=O)(=O)N(C)C[C@H]2OCCCC[C@@H](C)Oc3ccc(NS(=O)(=O)c4ccc(Cl)cc4)cc3C(=O)N([C@H](C)CO)C[C@@H]2C)cc1,5.3,x,17.1*,x
O=C(O)c1ccccc1NS(=O)(=O)c1ccc(NN=Cc2cccc(Cl)c2)c([N+](=O)[O-])c1,62.4*,2.2,1.8,x
C[C@@H]1CCCCO[C@H](CN(C)C(=O)Nc2cccc3ccccc23)[C@@H](C)CN([C@H](C)CO)C(=O)c2cc(NS(=O)(=O)c3ccc(F)cc3)ccc2O1,0.5,x,0.4,x
C[C@@H]1CN([C@H](C)CO)C(=O)c2cc(NC(=O)Nc3ccc(C(F)(F)F)cc3)ccc2O[C@H]1CN(C)CC1CCCCC1,-1.5,x,0.3,x
Cc1cccc(NS(=O)(=O)c2ccc(-c3ccc(=O)[nH]n3)o2)c1,4.9,-0.1,1.3,19.5
O=C(CCN1CCCCC1)N[C@H]1CC[C@H](CC(=O)N2CCC(Cc3ccccc3)CC2)O[C@@H]1CO,1.7,x,38.5*,x
C[C@@H]1CN([C@H](C)CO)C(=O)c2cc(NS(=O)(=O)c3ccccc3)ccc2O[C@@H]1CN(C)Cc1ccc(-c2ccccc2)cc1,-0.9,x,15.3*,x
COc1ccc(NC(=O)CN(c2ccc(Cl)cc2)S(C)(=O)=O)cc1OC,1.1,-3.2,24.7*,6.5
C[C@H](O)C#Cc1ccc2c(c1)O[C@@H](CN(C)Cc1ccc(-c3ccccc3)cc1)[C@H](C)CN([C@@H](C)CO)S2(=O)=O,-2.2,x,16.6*!,x

# Compound activity from PubChem BioAssay.
